Screens: PubChem, National Center for Advancing Translational Sciences (NCATS)
The list is not random: actives were taken first. Their share in the collection is about 7.5%.
ELG1 genotox – inducers of genotoxicity in HEK293T ELG1-luciferase cells | HEK293T ELG1-luciferase reporter, luminescence, 16 h | Potency, µM (series often up to 46 µM), inactives show at the highest dose activity change, positive = activation, actives largely listed as activators | hit rate 1.3% among 330,000 | AID 504466; note: % of control where 0% means no effect; nearly all actives have a fitted effect of over 60% in size
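HEK293T cells expressing luciferase-tagged ELG1 were exposed to compound or DMSO vehicle for 16 hr at 37 °C and 5% CO2. Luciferase activity was then measured with ONE-Glo after 30 min at room temperature.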
Rab9 promoter act – activators of Rab9 promoter; Huh7 Rab9 promoter-luciferase reporter, luminescence, 24 h; Potency, µM (titrated, usually from 9.22 µM), for inactives: at the top dose activation, negative = inhibition, hits mostly activators; hit rate 2.8% among 320,000; note: % of control where 0% means no effect; nearly all actives have a fitted effect of over 60% in size
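Huh7 cells stably carrying a Rab9 promoter-luciferase reporter, 1500 cells per well in OP-MEM I with 10% FBS, treated with compound 24 hours at 37C. Luciferase activity read by luminescence after 10 minutes with Amplite reagent.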
SMN2 splice enh – SMN2 splice variant enhancement. HEK293 SMN2-luciferase splicing reporter, luminescence, 30-36 h. Potency, µM (highest dose often 46.1 µM), inactives show top-dose activity change, positive = activation, hits mostly activators. hit rate 2.8% among 210,000. AID 1458; note: % of control where 0% means no effect; nearly all actives have a fitted effect of over 55% in size
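HEK293 cells carry an SMN2 […]–luciferase reporter in which exon 7 inclusion puts luciferase in frame. Cells were plated 10-12 h before compound addition, then incubated 30-36 h at 37C. ONE-Glo luminescence was read; sodium butyrate at 4.5 mM final served as control.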
NPC1 promoter act – activators of NPC1 promoter. Huh7 NPC1 promoter luciferase reporter, 24 h. Potency, µM (doses to about 9.22 µM), for the others: top-dose activation, most hits filed as activators. hit rate 2.4% among 320,000; note: % of control where 0% means no effect; nearly all actives have a fitted effect of over 60% in size
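Quantitative HTS used a cell-based reporter: Huh7 cells stably bearing the NPC1 promoter upstream of luciferase were treated with compounds for 24 h, and promoter activation was read as luminescence.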
FLuc counter – counter-screen for miR-21 project: firefly luciferase inhibitors or activators; Potency, µM (highest dose often 57.5 µM), inactives show top-dose activity change, negative = inhibition, actives largely listed as inhibitors; hit rate 6.9% among 360,000; purified FLuc, Km substrates, luminescence inhibition;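 note: plate controls were vehicle for no effect and reference inhibitor for full effect; nearly all actives have a fitted effect of over 55% in size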
Target sequence (P08659 whole entry, looked up): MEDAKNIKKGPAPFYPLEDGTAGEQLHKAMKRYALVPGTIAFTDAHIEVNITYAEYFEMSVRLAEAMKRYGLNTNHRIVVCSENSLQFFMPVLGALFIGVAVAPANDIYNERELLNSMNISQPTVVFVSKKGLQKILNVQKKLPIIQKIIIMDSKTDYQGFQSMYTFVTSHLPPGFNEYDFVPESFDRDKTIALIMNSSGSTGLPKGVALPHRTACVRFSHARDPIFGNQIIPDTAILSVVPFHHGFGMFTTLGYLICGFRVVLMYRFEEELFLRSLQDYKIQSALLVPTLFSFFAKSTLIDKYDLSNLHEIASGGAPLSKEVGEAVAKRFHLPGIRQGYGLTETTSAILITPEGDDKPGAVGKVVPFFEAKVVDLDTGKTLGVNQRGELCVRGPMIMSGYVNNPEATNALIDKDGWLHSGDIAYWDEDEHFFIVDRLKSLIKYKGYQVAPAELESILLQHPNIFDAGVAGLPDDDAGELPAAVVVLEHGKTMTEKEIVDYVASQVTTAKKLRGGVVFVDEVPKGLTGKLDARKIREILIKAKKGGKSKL
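Purified P. pyralis luciferase (10nM final) with 10uM D-luciferin and 10uM ATP (Km levels) in 50mM Tris acetate pH 7.5, 10mM Mg acetate, 0.01% Tween-20, 0.05% BSA; qHTS 6-point titration, ~60 µM downward; luminescence read.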
The depositor's hits bear a star; ? = inconclusive; · = not tested or not shown; ! = not confirmed by another sample; [ ] = dose if it differs, or a comment. Calls come from the whole dose curve; as a rule, active = well fitted curve in the direction sought with a large enough effect; inconclusive = small, poorly fitted or top-dose-only effect, or another doubt; inactive = no such curve, though single readings can be large; an effect the other way counts as inactive or inconclusive. Potency is the fitted concentration of half-maximal effect.

SMILES | ELG1 genotox | Rab9 promoter act | SMN2 splice enh | NPC1 promoter act | FLuc counter
COc1cc2[nH]c(=S)n(N(C(C)=O)C(C)=O)c(=O)c2cc1OC | 0% | -4% | 19% | -1% | 0%
O=C(Nc1ccc(Cl)cc1)C1=Cc2cc(Cl)ccc2OC1 | -5% | 0% | 27% | 2% | -4%[2.3 µM]
Cc1ccc(-c2ccc(C(=O)O)c(C)n2)cc1 | 0% | -4% | ? | 0% | 2%
O=C(NC1CC1)C(=O)c1c[nH]c2ccccc12 | 6% | 18% | · | 18% | -1%
Cc1ccc(S(=O)(=O)N2CCN(C(=O)COc3ccc(-c4nnco4)cc3)CC2)cc1 | 0% | 0% | -16% | -1% | 2%
CC1CCC(NC(=O)C2COc3ccccc3O2)CC1 (configuration not stated) | 15µM* | 20% | · | 18% | -5%
O=C(COc1ccc(Cl)cc1)c1ccc(O)cc1O | ? | ? | · | 30% | 8.5µM*
Cc1ccc(-c2nnc(CSc3nnc(C)s3)o2)cc1 | ? | ? | 13% | ? | ?
O=C(NC1CCCCCCC1)c1ccc(F)cc1 | 10µM* | 1.4µM* | · | 1.4µM* | 12µM*
O=C1NC(=O)/C(=C\c2ccc(OCc3ccccc3)cc2)S1 | 11% | 16% | · | 4% | 19µM*
COC(=O)c1ccc(NC(=O)CNc2ccccc2)cc1 | ? | ? | · | 27% | 24µM*
Cc1cc(NS(=O)(=O)c2ccc(NC(=O)CSc3nc4sc(C(=O)O)c(C)c4c(=O)[nH]3)cc2)no1 | 1% | -5% | · | -2% | ?
O=C1C2C3C=CC(CC3)C2C(=O)N1c1ccc(Br)cc1[N+](=O)[O-] (configuration not stated) | -5% | 1% | · | 0% | -3%
O=C(c1ccccc1)C1CN(c2ccccc2)CC1c1ccc(Cl)cc1 (configuration not stated) | 2% | -2% | -21% | 2% | -1%
O=c1[nH]c(/C=C/c2ccccn2)nc2ccccc12 | ? | 1.6µM* | · | 1.6µM* | 19µM*
CCOP(=O)(OCC)C1NC(=O)N(c2ccccc2)C1=O (configuration not stated) | 2% | -6%[1.84 µM] | · | -2% | 4%
CC1(C)CC(=O)C(N=Nc2ccc(Br)cc2)=C(O)C1 | 10µM* | 15% | · | -2% | 3.4µM*
Cc1ccc2[nH]c3c(N4CCN(Cc5ccccc5)CC4)ncnc3c2c1 | -23% | -9% | -49% | 0% | -22%
CCSc1ncc(/C=N/Nc2ccc([N+](=O)[O-])cc2)n1C | ? | 0.71µM* | ? | 0.79µM* | ?
N#Cc1ccccc1NC(=O)COc1ccc2c(c1)OCO2 | ? | 3.5µM* | · | 4µM* | 21µM*
COCCNC(=O)c1cc2ncc(Br)cn2n1 | 6% | 1% | -5% | 1% | 5%
O=C(CN1CCCN(Cc2ccc(Cl)cc2)S1(=O)=O)Nc1ccccc1F | · | · | · | · | -13%
O=C(O)c1ccc(Nc2nc(-c3cc4ccccc4oc3=O)cs2)cc1O | 9% | 2% | 1% | 8% | 4.8µM*
COc1ccc(C2CC(c3cccs3)=NN2S(C)(=O)=O)cc1 (configuration not stated) | 14% | ? | · | ? | ?
Cc1ccc(NC(=O)CC2Nc3ccccc3NC2=O)cc1Cl (configuration not stated) | ? | 23% | -5% | 15% | 24µM*
SMILES | ELG1 genotox | Rab9 promoter act | SMN2 splice enh | NPC1 promoter act | FLuc counter
COc1ccc(/C(C)=N/Nc2nncc3ccccc23)cc1 | ? | 0.71µM* | · | 1.6µM* | 1.3µM*
COc1cccc(C(=O)/C=C/Nc2ccc(S(=O)(=O)Nc3cccc(C(C)=O)c3)cc2)c1 | -18% | -4% | -45% | -9% | -1%
Fc1ccccc1SCc1nnc(-c2ccccc2Br)o1 | 2.9µM* | 0.35µM* | 2.8µM* | 0.71µM* | 0.95µM*
Clc1ccc(OCc2nc3ccccc3n2Cc2ccccc2)c(Cl)c1 | · | · | 4% | · | 6µM*
Cc1ccc(N=C/C(C(=O)C(F)(F)F)=C(\O)c2ccco2)cc1Cl | ? | 0% | · | 2% | 9.5µM*
CC(=O)Nc1ccc(Nc2nc(-c3cc4ccccc4oc3=O)cs2)cc1 | ? | ? | · | ? | 5.4µM*
CC(C)c1ccc(CNC(=O)C2CC(=O)N(C3CCCCC3)C2)cc1 (configuration not stated) | -3% | 5% | · | -8% | 5%
Cn1c(N/N=C/c2ccccc2)nc2sc3c(c2c1=O)CCC3 | 1% | -2% | -26% | 1% | 15µM*
Cc1cccc(CCNC(=O)CCc2c(C)nc3c(-c4ccc(F)cc4)c(C)nn3c2C)c1 | · | · | ? | · | 1%
COC(=O)c1sccc1NC(=O)Nc1ccc(F)cc1F | 4% | 2% | · | -3% | 21µM*
COc1cc(OC)cc(C(=O)NCC(=O)OCC(=O)c2cc(C)n(Cc3ccco3)c2C)c1 | 0% | -2% | -6% | -3% | 27µM*
Cc1cccc(-n2ncc3c(N(C)C4CCCCC4)ncnc32)c1 | 0.46µM* | -8% | · | -11% | 0.17µM*
C[C@H](CO)N1C[C@H](C)[C@@H](CN(C)S(=O)(=O)c2cccs2)Oc2ccc(NC(=O)Nc3ccccc3)cc2C1=O | -4% | · | · | · | ·
Cc1cc(=O)oc2c(CN3CCN(C)CC3)c(O)c(Cl)cc12 | -2% | -12% | -22% | 1% | 6%
CCC(C)NC(=S)NNC(=O)c1ccncc1 (configuration not stated) | -4% | 1% | -22% | -4% | -3%
COc1ccccc1N1CCN(C(=S)Nc2cccc(C)c2)CC1 | 14% | -9% | -2% | 2% | -8%
CC(=O)Nc1c(C)ccc(CNC(=O)COc2cc(C)ccc2C)c1C | -2% | 0% | -37% | 4% | 0%
COc1ccc(OC)c(Nc2ncnc3c2cnn3-c2cccc(C)c2)c1 | 0% | -10% | ? | -26% | -18%
Cc1ccccc1C(=O)Nc1cccc(-c2nc3cccnc3s2)c1 | · | · | · | · | -6%
CSc1ncc(Cl)c(C(=O)Nc2ccc(S(=O)(=O)Nc3nccc(C)n3)cc2)n1 | 6.5µM* | 1.4µM* | 14% | 1.8µM* | 11µM*!
c1csc(C2=NNC(=NC3CCCCC3)SC2)c1 | ? | 1µM* | 13µM* | 1.3µM* | 4.8µM*
CCCCOc1cccc(C(=O)Nc2ccc(S(=O)(=O)Nc3cc(C)on3)cc2)c1 | 4% | -1% | · | -7% | 19µM*
Cc1ccc(-c2nsc(SCC(=O)NCC3CCCO3)n2)cc1 (configuration not stated) | -3% | 29% | -51% | 20% | 17µM*
CCC(Sc1nnc(-c2ccc(C)c(Cl)c2)n1CC)C(=O)Nc1nccs1 (configuration not stated) | -17% | -10% | -42% | -4% | 0%
